Here are results for 26 compounds from PubChem BioAssay (NCATS).

Records with an inconclusive call do not appear. Active and inactive are the calls of the source. Unless noted, calls come from the whole dose curve; as a rule, active = well fitted curve in the direction sought with a large enough effect; inconclusive = small, poorly fitted or top-dose-only effect, or another doubt; inactive = no such curve, though single readings can be large; an effect the other way counts as inactive or inconclusive.

Assay [1] addresses N-terminal Xaa-Pro-Lys N-methyltransferase 1 (Homo sapiens) (UniProt Q9BV86). The assay is described as follows: Confirmatory qHTS for Inhibitors of N-terminal methyltransferase 1 (NTMT1): MTaseGlo Assay (AID 1645874). Note: nearly all actives have a fitted effect of over 65% in size. Note: potency is the fitted concentration of half-maximal effect. The method in brief: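 MTase-Glo luminescence measured SAH formed by 125 nM NTMT1 from 100 uM SAM and 1 uM SPKRIA peptide over 30 min at room temperature, following 15 min compound preincubation. Percent inhibition against no-enzyme and DMSO controls gave 4-parameter Hill fits.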
In general terms: Quantitative high-throughput screening tests each substance at several concentrations.

A short description of assay [2]: Primary qHTS for inhibitors of nuclear receptor binding SET domain protein 2 (NSD2) in an isogenic RCH-ACV NSD2 p.E1099K mutant (9B) (AID 1645876). Note: potency is the fitted concentration of half-maximal effect; nearly all actives have a fitted effect of over 70% in size.
The nature of assay [3]: Primary qHTS for inhibitors of nuclear receptor binding SET domain protein 2 (NSD2) in an RCH-ACV wild type WT cells (2C) (AID 1645877). Note: potency is the fitted concentration of half-maximal effect; nearly all actives have a fitted effect of over 70% in size.
Assay [4] concerns the target Glutathione peroxidase 1 (Homo sapiens) (UniProt P07203). Description: Primary qHTS Assay for Inhibitors of Recombinant Selenoprotein Glutathione Peroxidase 1 (GPX1) (AID 1845191). Note: nearly all actives have a fitted effect of over 65% in size. The method in brief: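 NADPH consumption tracked by fluorescence at 340/450 nm between t=0 and t=15 min, room temperature. Final mix: 10 nM GPX1, 100 nM glutathione reductase, 1 mM GSH, 0.5 mM NADPH, 0.5 mM cumene hydroperoxide, 0.01% BSA; 30 min compound–enzyme preincubation.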

The target in assay [5] is Phospholipid hydroperoxide glutathione peroxidase GPX4 (Homo sapiens) (UniProt P36969). The assay is described as follows: Primary qHTS Assay for Inhibitors of Recombinant Selenoprotein Glutathione Peroxidase 4 (GPX4) (AID 1845192). Note: series mostly up to about 50 µM; % is set by controls: 0 for no effect and ±100 for the full control effect; nearly all actives have a fitted effect of over 65% in size. The method in brief: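 NADPH consumption followed by fluorescence at 340/450 nm, t=0 and after 15 min at room temperature. Reaction started with cumene hydroperoxide (0.5 mM final) after 30 min compound–GPX4 preincubation; final 200 nM GPX4, 100 nM GR, 1 mM GSH, 0.5 mM NADPH.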
Phospholipid hydroperoxide glutathione peroxidase GPX4 (Homo sapiens), sequence (P36969 whole entry, looked up): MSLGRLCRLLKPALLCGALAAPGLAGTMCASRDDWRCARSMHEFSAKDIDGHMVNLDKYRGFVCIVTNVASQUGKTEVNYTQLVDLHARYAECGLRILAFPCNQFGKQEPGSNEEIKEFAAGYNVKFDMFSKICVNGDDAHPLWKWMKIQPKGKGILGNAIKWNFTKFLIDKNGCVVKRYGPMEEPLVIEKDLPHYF

Assay [6] in a line: qHTS drug screen for cell cycle checkpoint inhibitors in PARPi-resistant BRCA-mutant ovarian cancer cell lines. (AID 1963452; calls by dose curve; note: potency is the fitted concentration of half-maximal effect). As to conditions: PEO1/OlaR viability, CellTiter-Glo luminescence, 96 h; for Z-AUC: stronger effect = lower value. The method in brief:
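PEO1, PEO4 and PEO1/OlaR ovarian cancer cells, 600 per well, exposed 96 h at 37C to a dilution series. Viability read by CellTiter-Glo luminescence, normalized to DMSO and empty wells; activity summarized as Z-AUC.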

The target of assay [7] is Rap guanine nucleotide exchange factor 3 (Homo sapiens) (UniProt O95398). Description: Confirmatory qHTS for agonist of cAMP-regulated guanine nucleotide exchange factor 3 (EPAC1) (AID 1645881).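 Note: EPAC1 catalysed release of BODIPY-GDP from Rap1B seen as fluorescence loss; 100% = effect of cAMP agonist control; nearly all actives have a fitted effect of over 75% in size.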
Rap guanine nucleotide exchange factor 3 (Homo sapiens), sequence (O95398 whole entry, looked up): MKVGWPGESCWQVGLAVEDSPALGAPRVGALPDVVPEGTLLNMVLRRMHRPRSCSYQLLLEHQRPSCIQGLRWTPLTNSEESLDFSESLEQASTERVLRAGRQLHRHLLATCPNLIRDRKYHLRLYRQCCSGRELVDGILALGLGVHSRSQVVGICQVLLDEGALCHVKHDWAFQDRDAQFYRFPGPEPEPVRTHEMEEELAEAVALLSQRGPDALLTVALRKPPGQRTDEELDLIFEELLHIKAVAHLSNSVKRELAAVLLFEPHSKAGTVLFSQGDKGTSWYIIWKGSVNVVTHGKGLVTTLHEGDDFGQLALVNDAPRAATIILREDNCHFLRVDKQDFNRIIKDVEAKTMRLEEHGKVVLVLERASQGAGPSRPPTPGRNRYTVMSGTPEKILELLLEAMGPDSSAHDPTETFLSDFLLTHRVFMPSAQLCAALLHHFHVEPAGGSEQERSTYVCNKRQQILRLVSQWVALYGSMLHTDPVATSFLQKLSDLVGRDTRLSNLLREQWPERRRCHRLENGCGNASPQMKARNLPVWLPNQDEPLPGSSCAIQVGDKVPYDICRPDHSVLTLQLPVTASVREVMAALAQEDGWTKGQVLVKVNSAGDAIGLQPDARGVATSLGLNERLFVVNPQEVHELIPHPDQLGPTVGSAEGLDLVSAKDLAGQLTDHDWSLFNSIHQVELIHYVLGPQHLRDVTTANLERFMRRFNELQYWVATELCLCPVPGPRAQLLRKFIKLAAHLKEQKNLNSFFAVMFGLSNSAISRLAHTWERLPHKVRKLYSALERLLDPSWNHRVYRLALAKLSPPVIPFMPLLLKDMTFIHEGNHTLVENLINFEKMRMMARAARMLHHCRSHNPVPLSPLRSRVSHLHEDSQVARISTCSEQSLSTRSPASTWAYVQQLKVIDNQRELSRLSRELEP
For assay [8], the target named is Rap guanine nucleotide exchange factor 4 (Homo sapiens) (UniProt Q8WZA2). Description: Confirmatory qHTS for agonist of cAMP-regulated guanine nucleotide exchange factor 4 (EPAC2) (AID 1645884).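 Note: nucleotide exchange releases bodipy-GDP from Rap1 and this lowers its fluorescence; % is set by controls: 0 for no effect and ±100 for the full control effect; nearly all actives have a fitted effect of over 65% in size.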
Rap guanine nucleotide exchange factor 4 (Homo sapiens), sequence (Q8WZA2 whole entry, looked up): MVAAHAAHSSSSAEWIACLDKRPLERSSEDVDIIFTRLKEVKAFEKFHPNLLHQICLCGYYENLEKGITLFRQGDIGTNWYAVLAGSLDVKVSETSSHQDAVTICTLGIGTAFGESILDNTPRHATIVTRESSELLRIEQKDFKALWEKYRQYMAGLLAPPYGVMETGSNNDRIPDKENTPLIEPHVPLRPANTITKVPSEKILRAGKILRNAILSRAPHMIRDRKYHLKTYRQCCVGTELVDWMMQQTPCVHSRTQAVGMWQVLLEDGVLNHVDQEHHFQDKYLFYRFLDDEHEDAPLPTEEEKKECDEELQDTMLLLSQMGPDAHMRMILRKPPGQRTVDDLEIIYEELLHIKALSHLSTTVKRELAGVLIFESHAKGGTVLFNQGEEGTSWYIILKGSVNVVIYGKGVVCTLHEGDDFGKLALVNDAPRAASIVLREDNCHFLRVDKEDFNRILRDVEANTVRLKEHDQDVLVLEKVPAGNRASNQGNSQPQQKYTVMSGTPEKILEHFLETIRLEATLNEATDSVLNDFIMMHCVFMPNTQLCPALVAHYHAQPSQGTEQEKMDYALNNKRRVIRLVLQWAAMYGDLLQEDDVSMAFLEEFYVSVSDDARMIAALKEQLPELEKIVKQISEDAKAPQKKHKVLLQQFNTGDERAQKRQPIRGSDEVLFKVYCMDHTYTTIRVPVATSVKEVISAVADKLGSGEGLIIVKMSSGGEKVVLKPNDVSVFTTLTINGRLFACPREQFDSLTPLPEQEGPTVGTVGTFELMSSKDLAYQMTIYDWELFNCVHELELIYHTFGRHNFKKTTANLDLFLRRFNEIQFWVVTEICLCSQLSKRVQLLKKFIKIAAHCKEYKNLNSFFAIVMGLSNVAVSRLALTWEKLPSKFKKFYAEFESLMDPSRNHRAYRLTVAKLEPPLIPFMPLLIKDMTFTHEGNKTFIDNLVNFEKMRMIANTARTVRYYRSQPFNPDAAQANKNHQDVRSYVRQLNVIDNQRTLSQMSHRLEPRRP
Assay [9] has the same target. Description: Confirmatory qHTS for antagonist of cAMP-regulated guanine nucleotide exchange factor 4 (EPAC2) (AID 1645885). Note: % is set by controls: 0 for no effect and ±100 for the full control effect; nearly all actives have a fitted effect of over 25% in size.
For assay [10], the target named is Rap guanine nucleotide exchange factor 3 (Homo sapiens) (UniProt O95398). Description: Counterscreen qHTS for antagonist of cAMP-regulated guanine nucleotide exchange factor 3 (EPAC1) (AID 1645888).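 Note: fluorescence loss as bound BODIPY-GDP is released from Rap1B; % of control where 0% means no effect.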 The method in brief:
(§1)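 Rap1B-BODIPY-GDP 250 nM + GDP 50 uM; cpds 7-pt, final 9.74 nM–152 uM (activator mode) or from 7.32 nM upwards (inhibitor mode); RT; FI 480/540 nm at 5 and 30 min, then ± cAMP, reread.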
Background: The purpose of a counterscreen is to sort out artefacts and off-target activity.

The target is the same in assay [11]. The assay is described as follows: Counterscreen qHTS for agonist of cAMP-regulated guanine nucleotide exchange factor 3 (EPAC1) (AID 1645889). Note: % of control where 0% means no effect; nearly all actives have a fitted effect of over 40% in size. The method in brief:
as §1

Glutathione peroxidase 1 (Homo sapiens), sequence (P07203 whole entry, looked up): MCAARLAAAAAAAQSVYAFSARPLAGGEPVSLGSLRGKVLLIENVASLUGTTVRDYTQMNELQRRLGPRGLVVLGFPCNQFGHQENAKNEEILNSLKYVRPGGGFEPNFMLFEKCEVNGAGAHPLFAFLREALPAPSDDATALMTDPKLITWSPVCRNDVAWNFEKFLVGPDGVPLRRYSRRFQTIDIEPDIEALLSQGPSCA
N-terminal Xaa-Pro-Lys N-methyltransferase 1 (Homo sapiens), sequence (Q9BV86 whole entry, looked up): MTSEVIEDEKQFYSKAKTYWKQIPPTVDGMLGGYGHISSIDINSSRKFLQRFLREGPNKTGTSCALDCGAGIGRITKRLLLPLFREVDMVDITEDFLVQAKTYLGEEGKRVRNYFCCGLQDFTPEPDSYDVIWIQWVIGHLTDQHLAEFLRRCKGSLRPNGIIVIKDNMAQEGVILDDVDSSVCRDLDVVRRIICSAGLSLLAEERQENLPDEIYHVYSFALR

For the compound `C=CC(=O)N1CC[C@@H](Oc2nc(Nc3ccc(N4CCC(N5CCN(C)CC5)CC4)cc3)c(C(N)=O)nc2CC)C1`, the Potency is 4.15 µM (active) in [1], 0.91 µM (active) in assay [2], 1.62 µM (active) in assay [3] and 1.69 µM (active) in assay [6]. The Potency result in assay [4] and in assay [5] was “inactive” throughout. Moreover, the figures for the Z-AUC in assay [6] (measured here: PEO1 parental Z-AUC) and in [6] (measured here: PEO4 Z-AUC) were -1.18 and -1.49, respectively. In the case of `Cc1cccc(C(=O)Nc2sc3c(c2C(=O)O)CCCC3)c1`, in assay [1], the Potency is 35.5 µM (active). For the same compound, the Potency entry in [7], in assay [8], in [9], in assay [10] and in assay [11] was “inactive” in each case. Consider `O=c1cc(-c2ccccc2)oc2ccc(O)cc12`, for which the Potency was 20 µM (active) in [1] and 18.4 µM (active) in assay [2]. For the same compound, in [4], the Potency result is “inactive”. As for `COc1ccc(C(=O)Nc2noc3ccccc23)cc1`, the Potency in [1] was 39.8 µM (active). Consider `O=S(=O)(c1cccc(Cl)c1)n1c(/C=C/c2ccccc2Cl)nc2ccccc21`, for which the Potency in assay [1] is 6.76 µM (active). `N#CNC(=O)c1ccc(-n2cccc2/C=C2\NC(=O)N(CC(=O)Nc3ccc(F)cc3)C2=O)cc1`: the Potency in assay [1] is 7.58 µM (active). `CCOc1ccccc1N1CC(c2nc3ccccc3n2CCCCOc2cc(C)ccc2C)CC1=O` (stereo not given): the Potency entry in [1] was “inactive”. Turning to `COc1c/c(=C2\C=c3ccccc3=N2)[nH]/c1=C/c1[nH]c(C)cc1C`, in assay [1], the Potency is 35 µM (active). Further, the Potency entry in assay [4] was “inactive”. In the case of `COc1cc2c(NC3CCN(C(C)C)CC3)nc(N3CCCN(CC4CCCCC4)CC3)nc2cc1OCCCN1CCCC1`, the Potency in [1] is 34.5 µM (active). As to `Cc1ccc(Nc2ncnc3c2cnn3-c2ccccc2)c(C)c1`, the Potency in assay [1] is 3.98 µM (active). Still for that read-out and setting: in the case of `c1csc(-c2nc3ccccn3c2Nc2ccc3c(c2)OCCO3)c1` it was 6.49 µM (active); in that of `Cc1cc(C)n2c(Nc3c(C)cccc3C)c(-c3ccsc3)nc2n1`, “inactive”. Take `Oc1cccc(Nc2nc(-c3ccccc3)nc3ccccc23)c1`: the Potency in assay [1] was 15.8 µM (active).

Take `COC(=O)c1ccc(NC(=O)CSc2nc3ccc(OC)cc3[nH]2)cc1`: the Potency entry in [1] was “inactive”. On the same count and under the same terms, the figure for `COc1cc(-c2nc3ccc(Cl)cn3c2Nc2ccc3c(c2)OCO3)ccc1O` is 5.15 µM (active). With `Cc1ccc(-n2ncc3c(NCCO)ncnc32)cc1Cl`, the Potency in [1] is 31.6 µM (active).

`COc1ccccc1C(=O)Nc1onc2c1CCCC2`: the Potency entry in [1] was “inactive”. Take `CC(NC(=O)c1sc2ncccc2c1-n1cccc1)c1ccccc1` (stereo not given): the Potency in [1] was 28.2 µM (active). In addition, the Potency result in assay [7], in [8], in assay [9] and in [10] was “inactive” throughout. In the case of `CNc1sc(-c2cccc3ccccc23)nc1C#N`, the Potency entry in assay [1] was “inactive”.

With `COc1cc2c(NC3CCN(CC4CCCCC4)CC3)nc(N3CCCN(C)CC3)nc2cc1OCCCN1CCCCC1`, the Potency in [1] is 34.5 µM (active). For `COc1cc2nc(Nc3ccc(C)c(C)c3)nc(N)c2cc1OC`, in assay [1], the Potency is 39.8 µM (active).

Regarding `COc1ccc(Nc2ncnc3sc4c(c23)CCCC4)cc1`, in assay [1], the Potency was 15.8 µM (active). In the case of `S=C(Nc1ccccn1)c1ccccn1`, the Potency in [1] was 10.3 µM (active). Turning to `Cc1ccc(-n2ncc3c(NCCCN(C)C)ncnc32)cc1Cl`, the Potency in assay [1] was 39.8 µM (active). Turning to `COc1cc2nc(N3CCCCC3)nc(NC3CC3)c2cc1OC`, the Potency in [1] is 34.5 µM (active). With `Clc1cccc(-c2nc3ccccn3c2Nc2ccc3c(c2)OCCO3)c1`, the Potency in assay [1] was 4.09 µM (active).
